# According to PubChem BioAssay AID651820 (National Center for Advancing Translational Sciences (NCATS), 2012):
# Screen size: about 340,000 compounds; about 12,000 (3.5%) were called active. Roughly 18% stayed inconclusive and do not appear here. The sample as a whole holds a higher share of actives than the screen did. Unmarked numbers belong to inactive results. Calls follow the shape of the dose curve; as a rule, active = well fitted inhibition curve with a large enough effect; inconclusive = small, poorly fitted or top-dose-only effect, or another doubt; inactive = no such curve, though single readings can be large or run the other way.
# Assay: qHTS Assay for Inhibitors of Hepatitis C Virus (HCV)
# Details: Huh7.5.1 HCVcc-Cre infection, luciferase reporter, 44 h; series mostly up to 41.8 µM; activity change, negative = inhibition: at the top concentration
# From the text: Hepatitis C virus (HCV) infects about 200 million people in the world. Many infected people progress to chronic liver disease including cirrhosis with a risk of developing liver cancer. To date, there is no effective vaccine for hepatitis C. Current therapy based on interferon is only effective in about half of the patients and is associated with significant adverse effects. The fraction of people with HCV who can complete a successful treatment is estimated to be no more than 10 percent. Recent development of direct-acting antivirals against HCV, such as protease and polymerase inhibitors, is promising but still requires combination with peginterferon and ribavirin for maximal efficacy. In addition, these agents are associated with high rate of resistance and many have significant side effects. Due to the lack of a culture system for infectious HCV, the search for new HCV drugs has been greatly hampered. […] High-throughput screening (HTS) with an infectious HCV system would cover the complete spectrum of potentially druggable targets in all stages of HCV lifecycle, and would have more biological relevance than other cell-based assays. Moreover, targeting several key processes in the viral life cycle may not only increase antiviral efficacy; more importantly, it may also reduce the capacity of the virus to develop resistance to the compound. The goal of this project is to identify novel HCV inhibitors as new therapies for hepatitis C, using a highly sensitive and specific assay platform which is based on a HCV infectious cell culture system established in the laboratory and adapted for high-throughput HCV drug screen. NIH Chemical Genomics Center [NCGC] NIH Molecular Libraries Probe Centers Network [MLPCN] MLPCN Grant: MH095511 Assay Submitter (PI): Jake Liang, NIDDK
# The assay will start with plating 1,000 cells/well in 3 µL volume and culture for 4 h. Then 23 nL of compounds from the library collection will be added to each well, followed by adding 2.5 µL of HCVcc-Cre virus (~ 0.5 moi) and further cultured for 44 h before the luciferase assay. A volume of 4.5 µL luciferase substrates will be added to each well and the plates will be incubated at room temperature for 15 min. and then read for 15 sec. for the luciferase activity
# % is scaled to controls: 0 for no effect and ±100 for the full control effect.
Compound,"activity change, negative = inhibition [%]",Potency
CC(C)N(C(=O)CN1CCN(S(=O)(=O)c2ccc(Br)s2)CC1)C(C)C,8.62,
CN(Cc1ccccc1)C(=O)COC(=O)/C=C/c1ccc2c(c1)OCO2,-6.21,
CCOC(=O)c1cnc2nc(SCc3ccccc3Cl)[nH]n2c1=O,4.2,
CCCCN(C(=O)C(CCSC)N1C(=O)c2ccccc2C1=O)c1c(N)n(CCC)c(=O)[nH]c1=O (stereo not given),15.1,
CCc1cccc(NC(=S)N(CCN(C)C)C2CCN(C(C)C)CC2)c1,,8.91 µM (active)
COc1ccc(-n2nc(C(=O)NCC(=O)N3CCC(C(N)=O)CC3)c3ccccc3c2=O)cc1OC,12.3,
Cc1cc(C(=O)COc2ccc(Br)cc2F)c(C)n1C1CC1,,22.4 µM (active)
Cc1ccc(S(=O)(=O)CC(=O)Nc2sc(C)c(C)c2C(N)=O)cc1,14.2,
CCC1Nc2ncnc(N3CCN(c4ccccc4)CC3)c2N(Cc2ccc(Cl)cc2)C1=O (stereo not given),-52.3,
Cc1nc2sc(C(c3ccco3)N3CCOCC3)c(O)n2n1 (stereo not given),0.269,
O=C(COC(=O)COc1ccccc1F)Nc1cccc(S(=O)(=O)N2CCCCC2)c1,2.99,
Cc1sc2ncnc(N3CCC(C(=O)Nc4nc5ccc(Cl)cc5s4)CC3)c2c1C,0.865,
Cc1noc(C)c1COc1ccc(C(=O)NCCOc2ccccc2)cc1,-6.84,
COc1ccc(-c2cc3ncccc3cn2)cc1,-19.5,
Cc1c(C(=O)Nc2ccccc2)sc2nc3n(c(=O)c12)CCCCC3,2.42,
CCC1(C)NC(=O)N(CC(=O)N2CCN(c3cccc(Cl)c3)CC2)C1=O (stereo not given),7.91,
COc1ccccc1C(=O)NCCC(=O)NN1C(=O)NC2(CCCCC2)C1=O,19.8,
O=C(COC(=O)c1ccc(F)cc1)NCC1COc2ccccc2O1 (stereo not given),7.78,
O=C(CSc1nnc(Nc2ccccc2F)s1)NC1CCCC1,-7.98,
O=C1c2ccccc2C(=O)N1CCCCCCN1C(=O)c2ccccc2C1=O,7.88,
CCc1ccccc1NC(=O)CN(C)C(=O)c1cc(C2CC2)nn1-c1ccccc1,-18.9,
CCN1CCN(C(=O)CSc2ccc(C)cc2)CC1,11,
CCOc1ccccc1/C=N/Nc1nc2ccccc2o1,,12.6 µM (active)
COC(=O)c1ccc(CSc2ccc(S(=O)(=O)N3CCCCC3)cn2)cc1,-14.1,
c1ccc2sc(NN=C3CCCC3)nc2c1,-20.9,

Compound,"activity change, negative = inhibition [%]",Potency
CCC(=O)NCc1cc(-c2nn(C)c(=O)c3ccccc23)ccc1OC,-2.55,
COc1cccc(NC(=O)C2C(c3ccccc3)C2(Cl)Cl)c1 (stereo not given),,12.6 µM (active)
CN1CCN(c2nc(Nc3ccc(O)cc3)nc3ccccc23)CC1,-19.8,
CCCn1cc(SCC(N)=O)c2ccccc21,-9.3,
CCN(CC)C(CNC(=O)CSc1nnnn1-c1cccc(F)c1)c1ccco1 (stereo not given),,25.1 µM (active)
COc1ccc(C(=O)COC(=O)c2c(C)noc2C)cc1Cl,-8.16,
CNC(=O)c1cccc2nc3ccccc3nc12,,11.2 µM (active)
COc1ccc(CCNC(=O)c2ccccc2-c2ccccc2C(=O)O)cc1OC,-12.3,
CCOC(=O)[C@H]1[C@H]2COc3ccc(Br)cc3[C@@H]2N2C(=O)CN(C)C(=O)[C@@]12C,47.2,
O=C1N[C@@H](Cc2ccccc2)C(=O)N2[C@@H]3N(S(=O)(=O)c4ccc(F)cc4)c4ccccc4[C@]3(Br)C[C@@H]12,2.9,
CC(=O)NCCC(=O)Nc1nc(-c2ccc3c(c2)OCCO3)cs1,-11.8,
CCOC(=O)c1ccc(NC(=O)Cn2nnc(-c3ccc(C)cc3)n2)cc1,-24.7,
CCOc1cccc2cc(C(=O)OCC(=O)Nc3c(C)cccc3CC)c(=O)oc12,7.95,
Cc1cccc(NC(=O)c2cccnc2Cl)n1,-2.06,
CSc1nsc(SCC(=O)Nc2cc(C(=O)O)ccc2C)n1,28.5,
Nc1ncnc2c1ncn2[C@@H]1O[C@H](CNCc2cccn2-c2nccs2)[C@@H](O)[C@H]1O,7.72,
COc1cc2[nH]c(O)c(C=O)c2cc1OC,7.9,
Cc1oc2c(c1C(=O)N1CCOCC1)C(=O)c1ccccc1C2=O,,5.62 µM (active)
Nc1cc(=O)n(Cc2ccccc2)c(=O)n1Cc1ccccc1,19.8,
c1ccc(Nc2nc(N3CCOCC3)c3ccccc3n2)cc1,,11.2 µM (active)
CCc1cccc(NC(=O)C2CCCN(S(=O)(=O)c3ccc4[nH]c(=O)ccc4c3)C2)c1 (stereo not given),-6.12,
CC(C)c1cc(C(N)=O)c(NC(=O)c2cccc(COc3ccc(Br)cc3)c2)s1,,10 µM (active)
CCOc1ccc2nc(N(CCN(C)C)C(=O)c3ccc4ccccc4c3)sc2c1,-27.4,
O=C(/C=C/c1ccco1)Nc1cccc(-c2nc3ccccc3[nH]2)c1,-7.35,
CCOC(=O)C1(CCOc2ccccc2)CCN(Cc2cc(OC)c(O)cc2Cl)CC1,,11.2 µM (active)
